The nature of assay [1]: qHTS assay to identify small molecule agonists of the hypoxia (HIF-1) signaling pathway - cell viability counter screen (AID 1224844; calls by dose curve; further: nearly all actives have a fitted effect of over 50% in size). An outline of the steps: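 HRE-bla ME-180 cells in medium with 0.5% dialyzed FBS were preincubated 5 hrs at 37C, exposed to compounds for 17 hrs, then viability was read as CellTiter-Glo luminescence after 30 min at room temperature, in the reporter wells.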
In general terms: qHTS replaces the single test concentration by a dilution series.

Assay [2] can be described thus: qHTS assay to identify small molecule agonists of the hypoxia (HIF-1) signaling pathway (AID 1224846; active means well fitted activation curve with a large enough effect in the signal ratio in the repeat runs, not every such curve was filed as active; the % refers to the signal ratio). An outline of the steps: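 HRE-bla ME-180 cells (beta-lactamase reporter under hypoxia response element) were plated at 2,000 cells/well in medium with 0.5% dialyzed FBS, rested 5 hrs, then given compounds in DMSO for 17 hrs at 37C, 5% CO2. Reporter induction was read with CCF4-AM FRET substrate.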

The nature of assay [3]: qHTS assay to identify small molecule agonists of H2AX - cell viability counter screen (AID 1224847; calls by dose curve; further: top concentration of the series differs between compounds; nearly all actives have a fitted effect of over 30% in size). An outline of the steps:
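After overnight plating of 1000 CHO-K1 cells per well, a 15-concentration compound series was applied for 3 hr at 37C. Luminescence from CellTiter-Glo, read following 30 min at room temperature, reflected cell viability.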

Assay [4] can be described thus: qHTS assay to identify small molecule antagonists of the estrogen related receptor (ERR) signaling pathway from Tox21 library (AID 1224848). Further: nearly all actives have a fitted effect of over 50% in size. Further: potency means the concentration at half of the fitted maximal effect. Put shortly: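 ERR reporter cell line (from NTP) seeded 2,000 cells/well, rested 6 h at 37 C/5% CO2, then pin-dosed with compounds in DMSO. After 18 h at 37 C, ONE-Glo added; luminescence read after 30 min at room temperature.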

The nature of assay [5]: qHTS assay to identify small molecule agonists of the estrogen related receptor (ERR) signaling pathway from Tox21 library (AID 1224849; calls by dose curve; further: nearly all actives have a fitted effect of over 15% in size). Conditions: ERR reporter cell line, ONE-Glo luciferase, 18 h; at 92.4 µM (top of the series). An outline of the steps: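 ERR reporter cell line (NTP) seeded, rested 6 h at 37 C/5% CO2, then pinned with Tox21 compounds in DMSO. After 18 h at 37 C, ONE-Glo luciferase luminescence was read following 30 min at room temperature.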

The nature of assay [6]: qHTS RealTime-Glo MT Cell Viability Assay in HepG2 cells - 24 hour (AID 1224867). Further: nearly all actives have a fitted effect of over 50% in size. Put shortly: (§1)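 Cells + NanoLuc/prosubstrate dispensed (600 cells/well) → 5 h at 37 C/5% CO2 → compounds in DMSO transferred → 40 h incubation at 37 C, luminescence read at 0, 8, 16, 24, 32, 40 h.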
Assay [7] is described as follows: qHTS RealTime-Glo MT Cell Viability Assay in HEK293 cells - 32 hour (AID 1224868). Further: nearly all actives have a fitted effect of over 50% in size. Further: potency means the concentration at half of the fitted maximal effect. An outline of the steps: (§2)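 Tox21 10K qHTS, HEK293, 600 cells/well, RealTime-Glo reagent co-dispensed with cells; 5 h preincubation, compound by pintool, 37 C, luminescence at 0–40 h.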
A short description of assay [8]: A CellTox Green Cytotoxicity Assay to monitor cytotoxicity in HEK293 cells - 0 hour (AID 1224869). Further: nearly all actives have a fitted effect of over 50% in size. An outline of the steps:
(§3)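 HEK293 cells premixed with CellTox Green dye were seeded at 600 cells/well and left 5 h at 37 C/5% CO2 before pin transfer of 23 nL compound in DMSO. Fluorescence from dye bound to dead-cell DNA was read during 40 h treatment.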

The nature of assay [9]: qHTS RealTime-Glo MT Cell Viability Assay in HepG2 cells - 40 hour (AID 1224870). Further: nearly all actives have a fitted effect of over 50% in size. Put shortly:
(§4)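 HepG2 cells (600/well) mixed with RealTime-Glo MT reagent, settled 5 h at 37 C/5% CO2 before compound addition. Nonlytic NanoLuc luminescence from viable-cell prosubstrate reduction read repeatedly during 40 h treatment at 37 C.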

Assay [10] is described as follows: A CellTox Green Cytotoxicity Assay to monitor cytotoxicity in HEK293 cells - 40 hour (AID 1224871). Further: nearly all actives have a fitted effect of over 45% in size. An outline of the steps: as §3
The nature of assay [11]: qHTS RealTime-Glo MT Cell Viability Assay in HEK293 cells - 16 hour (AID 1224872). Further: nearly all actives have a fitted effect of over 50% in size. Further: potency means the concentration at half of the fitted maximal effect. An outline of the steps:
as §2

Assay [12] in a line: qHTS RealTime-Glo MT Cell Viability Assay in HepG2 cells - 8 hour (AID 1224873). Further: nearly all actives have a fitted effect of over 55% in size. An outline of the steps: as §4
Assay [13] in a line: qHTS RealTime-Glo MT Cell Viability Assay in HEK293 cells - 40 hour (AID 1224874). Further: nearly all actives have a fitted effect of over 50% in size. Further: potency means the concentration at half of the fitted maximal effect. Conditions: RealTime-Glo luminescence; max response: hits give low values. An outline of the steps: (§5)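 HEK293 cells mixed with RealTime-Glo reagents (NanoLuc plus cell-permeant prosubstrate) at 600 cells/well, preincubated 5 h at 37 C/5% CO2, then given 23 nL compound in DMSO. Nonlytic luminescence from viable cells was read at 0, 8, 16, 24, 32 and 40 h.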

Assay [14] in a line: A CellTox Green Cytotoxicity Assay to monitor cytotoxicity in HEK293 cells - 24 hour (AID 1224875). Further: nearly all actives have a fitted effect of over 45% in size. Put shortly: as §3
Assay [15] can be described thus: A CellTox Green Cytotoxicity Assay to monitor cytotoxicity in HepG2 cells - 16 hour (AID 1224876). Further: nearly all actives have a fitted effect of over 45% in size. An outline of the steps: (§6)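 HepG2 cells were seeded together with the CellTox Green dye at 600 cells/well, left 5 h at 37 C/5% CO2, then given compounds in DMSO. Fluorescence from dye bound to dead-cell DNA was read repeatedly over 40 h of treatment at 37 C.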
The nature of assay [16]: A CellTox Green Cytotoxicity Assay to monitor cytotoxicity in HepG2 cells - 24 hour (AID 1224878). Further: nearly all actives have a fitted effect of over 45% in size. Put shortly: as §6
Assay [17] is described as follows: qHTS RealTime-Glo MT Cell Viability Assay in HEK293 cells - 0 hour (AID 1224880). Put shortly:
as §5

Assay [18] in a line: qHTS assay to identify small molecule agonists of H2AX (AID 1224845; active means well fitted activation curve with a large enough effect in the signal ratio in the repeat runs, not every such curve was filed as active; the % refers to the signal ratio). An outline of the steps: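 Wild-type CHO-K1 cells, plated overnight, exposed 3hr at 37C to 15 concentrations (0.76% DMSO final). Lysed, then HTRF anti-pH2AX (S139) cryptate and anti-H2AX-d2 antibodies, 24 hr room temperature; 665/620 nm emission read.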
Assay [19] can be described thus: A CellTox Green Cytotoxicity Assay to monitor cytotoxicity in HepG2 cells - 40 hour (AID 1224879). Further: nearly all actives have a fitted effect of over 40% in size. An outline of the steps: as §6
Assay [20] in a line: qHTS RealTime-Glo MT Cell Viability Assay in HepG2 cells - 32 hour (AID 1224877). Further: nearly all actives have a fitted effect of over 55% in size. Put shortly:
as §1

Unmarked numbers belong to inactive results. Records with an inconclusive call do not appear. The source made the active and inactive calls. Unless noted, the call rests on the fitted dose curve; in most records, active means well fitted curve in the direction sought with a large enough effect in the repeat runs; inconclusive means weak or mixed curves; inactive means no such curve, though single readings can be large; an effect the other way counts as inactive or inconclusive.

This note sets out measurements from PubChem BioAssay (Tox21).
On the % scale 0 is the no-effect control and ±100 the full control effect.

On to `COc1cc(C[C@@H](C)N)c(OC)cc1Br`, for which the Potency entry in assay [1], in assay [3], in assay [4], in assay [6], in assay [7] and in assay [8] was “inactive” throughout. The Potency entry in [9], in assay [10], in assay [11], in assay [12], in assay [14] and in [15] was “inactive” throughout. Further, in [16], the Potency entry was “inactive”. The compound was classed as inactive in assay [2] and in assay [17]. Further, the activity change, positive = activation in assay [5] was -15.6%. Further, in [13], the max response is -17.7%.

For the compound `CC(C)(c1ccccc1)c1cc(-n2nc3ccccc3n2)c(O)c(C(C)(C)c2ccccc2)c1`, the Potency entry in [1], in assay [18], in assay [3], in [6], in assay [7] and in assay [9] was “inactive” each time. For the same compound, the Potency entry in assay [10], in [11], in assay [14], in assay [15], in assay [16] and in [19] was “inactive” each time. In addition, the max response in [13] is 12.9%. Besides, in [17], the compound was called inactive.

As to `O=C(Cl)OCCOCCOC(=O)Cl`, the Potency result in [1], in assay [3], in [4], in assay [6], in [7] and in [8] was “inactive” in each case. Also, the Potency entry in [9], in assay [10], in [11], in assay [12], in assay [14] and in [15] was “inactive” throughout. Besides, the Potency result in [20], in assay [16] and in assay [19] was “inactive” in each case. Besides, the result in [2] and in [17] was inactive. Further, the activity change, positive = activation in [5] was 1.12%. The max response in assay [13] was 3.34%.

As to `Nc1ccc2c(c1)Cc1ccccc1-2`, the Potency result in assay [1], in assay [3], in assay [4], in assay [6], in [8] and in [9] was “inactive” in each case. Besides, the Potency result in assay [10], in [12], in assay [14], in [15], in assay [20] and in assay [16] was “inactive” in each case. For the same compound, the Potency entry in assay [19] was “inactive”. The result in [2] and in assay [17] was inactive. In assay [5], the activity change, positive = activation is -8.59% (active).

In the case of `CC(=O)NNc1ccccc1`, the Potency entry in assay [1], in [3], in assay [6], in [7], in [8] and in assay [9] was “inactive” each time. In addition, the Potency result in assay [10], in [11], in assay [14], in assay [15], in assay [16] and in assay [19] was “inactive” each time. In addition, the outcome in assay [2] and in assay [17] was inactive. Besides, the Potency in assay [4] is 4.82 µM (active). Besides, in [5], the activity change, positive = activation is -40.3%. For the same compound, the max response in assay [13] was 2.64%.

As to `COCc1cnc(C2=NC(C)(C(C)C)C(=O)N2)c(C(=O)O)c1` (stereo unspecified), the Potency result in [1], in assay [18], in [6], in assay [7], in assay [8] and in assay [9] was “inactive” throughout. Also, the Potency result in assay [10], in assay [11], in assay [14], in [16] and in assay [19] was “inactive” each time. The max response in assay [13] was 9.64%. Moreover, the compound was called inactive in [17].

Take `O=P(OCC(Br)CBr)(OCC(Br)CBr)OCC(Br)CBr` (stereo unspecified): the Potency result in assay [1], in [18], in [6], in [8], in [9] and in assay [10] was “inactive” throughout. Besides, the Potency result in assay [12], in [14], in [15], in assay [16] and in [19] was “inactive” in each case. The Potency is 27.9 µM (active) in assay [7], 22.2 µM (active) in [11] and 27.9 µM (active) in [13]. Besides, the call in [17] was inactive.
